Assay [1] concerns Plasmodium falciparum Sir2 (PF13_0152, Sir2A). Description: pfSir2 binders on small-molecule microarrays, primary screen, biochemical, small-molecule microarray, 635 nm fluorescence (AID 1098).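 Note: score merges spot fluorescence intensity with its signal-to-noise ratio.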 Particulars: small-molecule microarray binding, fluorescence 635 nm; higher = more signal.
Assay [2] in a line: small-molecule microarray binders of probe aDKK1, primary screen, biochemical, biotinylated probe, 635/667 nm fluorescence (AID 1099).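 Note: score merges 667nm spot fluorescence with signal to noise across triplicate slides; reference of the scale not given here.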 Particulars: higher = more signal.
Assay [3] is described as follows: small-molecule microarray binders of probe aCHRDL2, primary screen, biochemical, biotinylated probe, 635/667 nm fluorescence (AID 1100). Particulars: higher = more signal.
A short description of assay [4]: splicing luciferase reporter signal modulators, primary screen, spliceosome inhibition project, cell-based, HEK293, splice +/- reporter (AID 1101).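 Note: HEK293 cells carrying a splicing-competent luciferase reporter gene; test concentration not given here.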 Particulars: luminescence, 24 h, higher = more signal, called active from +8 up or from −8 down.
For assay [5], the target named is Fibroblast growth factor 10 (Homo sapiens) (UniProt O15520). Description: FGF10 binders on small-molecule microarrays, primary screen, biochemical, small-molecule microarray, 635 nm fluorescence (AID 1102). Particulars: FGF10 binding, fluorescence 635 nm, higher = more signal.
Assay [6] relates to glycogen synthase kinase-3 (GSK3A per assay name; protocol says GSK3B). Description: GSK3 binders on small-molecule microarrays, primary screen, biochemical, small-molecule microarray, 635 nm fluorescence, GSK3A (AID 1103). Note: the record names both GSK3A and GSK3B. The note with it: small-molecule microarray binding, fluorescence 635 nm; higher = more signal.
For assay [7], the target named is Epidermal growth factor receptor (Homo sapiens) (UniProt P00533). Description: EGFR binders on small-molecule microarrays, primary screen, biochemical, small-molecule microarray, 635 nm fluorescence (AID 1104).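 Note: score merges 667 nm emission intensity with spot signal to noise over triplicate slides.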 Particulars: EGFR binding, higher = more signal.
In assay [8] the target is Follistatin-related protein 3 (Homo sapiens) (UniProt O95633). Description: FSTL3 binders on small-molecule microarrays, primary screen, biochemical, small-molecule microarray, 635 nm fluorescence (AID 1105).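 Note: score merges emission near 667 nm and signal to noise per printed spot across three slides.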 The note with it: FSTL3 binding, higher = more signal.
In assay [9] the target is Dickkopf-related protein 1 (Homo sapiens) (UniProt O94907). Description: DKK1 binders on small-molecule microarrays, primary screen, biochemical, small-molecule microarray, 635 nm fluorescence scan (AID 1106).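 Note: score merges emission near 667 nm with signal to noise over three replicate slides.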 The note with it: DKK1 binding, higher = more signal.
Assay [10] concerns Inhibin beta A chain (activin A). Description: INHBA (activin A) binders on microarrays, primary screen, biochemical, small-molecule microarray, 635 nm fluorescence scan (AID 1107).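 Note: mouse activin A protein probed at 4.33 µg/mL on printed slides; score merges bound-protein fluorescence near 667 nm with spot signal-to-noise.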 Particulars: small-molecule microarray binding, higher = more signal.

Active and inactive are the calls of the source.

Dickkopf-related protein 1 (Homo sapiens), sequence (O94907 whole entry, looked up): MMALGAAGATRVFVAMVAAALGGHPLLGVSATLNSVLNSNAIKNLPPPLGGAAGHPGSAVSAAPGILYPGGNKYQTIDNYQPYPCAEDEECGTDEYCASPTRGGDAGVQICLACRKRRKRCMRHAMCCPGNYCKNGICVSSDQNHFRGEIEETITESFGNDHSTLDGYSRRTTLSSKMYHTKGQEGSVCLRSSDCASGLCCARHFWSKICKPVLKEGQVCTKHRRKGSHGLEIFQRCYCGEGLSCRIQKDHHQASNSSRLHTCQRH
Epidermal growth factor receptor (Homo sapiens), sequence (P00533 whole entry, looked up): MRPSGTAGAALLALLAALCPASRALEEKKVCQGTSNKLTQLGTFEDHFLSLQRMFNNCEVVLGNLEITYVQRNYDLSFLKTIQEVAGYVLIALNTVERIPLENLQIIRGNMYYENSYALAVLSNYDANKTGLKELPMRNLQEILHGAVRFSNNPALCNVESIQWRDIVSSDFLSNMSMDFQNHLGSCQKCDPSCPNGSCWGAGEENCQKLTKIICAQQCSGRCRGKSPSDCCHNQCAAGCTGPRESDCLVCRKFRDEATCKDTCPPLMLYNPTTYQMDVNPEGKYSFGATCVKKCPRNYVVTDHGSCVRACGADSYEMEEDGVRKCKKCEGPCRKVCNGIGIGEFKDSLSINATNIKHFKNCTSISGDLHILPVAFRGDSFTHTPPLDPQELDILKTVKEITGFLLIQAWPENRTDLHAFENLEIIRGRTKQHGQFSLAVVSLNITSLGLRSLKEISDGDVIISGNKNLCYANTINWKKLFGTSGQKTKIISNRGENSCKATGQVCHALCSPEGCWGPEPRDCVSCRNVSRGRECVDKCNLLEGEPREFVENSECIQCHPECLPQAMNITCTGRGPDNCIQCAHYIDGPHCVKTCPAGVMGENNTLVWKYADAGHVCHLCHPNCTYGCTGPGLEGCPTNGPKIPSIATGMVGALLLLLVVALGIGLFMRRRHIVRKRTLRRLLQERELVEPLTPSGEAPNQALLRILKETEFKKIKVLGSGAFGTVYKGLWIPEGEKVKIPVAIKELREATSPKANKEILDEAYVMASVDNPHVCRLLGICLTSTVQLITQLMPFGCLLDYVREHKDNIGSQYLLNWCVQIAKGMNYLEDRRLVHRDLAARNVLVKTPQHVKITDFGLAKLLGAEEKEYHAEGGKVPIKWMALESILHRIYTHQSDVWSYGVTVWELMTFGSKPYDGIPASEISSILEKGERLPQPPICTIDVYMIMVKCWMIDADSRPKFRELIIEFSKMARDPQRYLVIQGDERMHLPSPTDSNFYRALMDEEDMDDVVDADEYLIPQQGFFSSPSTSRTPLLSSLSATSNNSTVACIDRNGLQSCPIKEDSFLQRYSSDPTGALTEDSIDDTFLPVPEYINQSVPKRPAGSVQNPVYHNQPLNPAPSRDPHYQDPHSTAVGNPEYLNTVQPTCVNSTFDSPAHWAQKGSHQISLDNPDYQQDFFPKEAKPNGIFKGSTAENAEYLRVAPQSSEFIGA
Fibroblast growth factor 10 (Homo sapiens), sequence (O15520 whole entry, looked up): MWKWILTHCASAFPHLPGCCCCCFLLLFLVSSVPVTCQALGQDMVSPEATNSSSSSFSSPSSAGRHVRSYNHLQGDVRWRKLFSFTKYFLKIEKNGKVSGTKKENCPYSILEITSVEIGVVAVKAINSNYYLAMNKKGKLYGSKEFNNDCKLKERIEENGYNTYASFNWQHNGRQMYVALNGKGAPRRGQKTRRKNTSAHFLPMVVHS
Follistatin-related protein 3 (Homo sapiens), sequence (O95633 whole entry, looked up): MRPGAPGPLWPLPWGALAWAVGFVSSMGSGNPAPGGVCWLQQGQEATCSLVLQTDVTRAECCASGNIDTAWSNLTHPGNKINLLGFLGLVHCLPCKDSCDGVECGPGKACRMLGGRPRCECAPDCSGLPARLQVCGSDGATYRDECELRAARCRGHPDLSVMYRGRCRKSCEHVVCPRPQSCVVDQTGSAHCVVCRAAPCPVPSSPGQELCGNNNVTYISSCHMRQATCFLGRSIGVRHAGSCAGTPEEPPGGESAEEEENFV

With `COc1cc(NN2C(C(O)c3ccc(I)cc3)C=CC3C(=O)N(c4ccccc4)C(=O)C32)cc(OC)c1OC` (stereo not given), the composite z-score in assay [1] is 0.913; in assay [2] it was 0.763; in assay [3], 1.04; in assay [5], 1.17; in assay [6], 1.29; in [7] it was 0.266. Moreover, the composite z-score was 1.3 in [8], -0.305 in [9] and 0.946 in [10]. Moreover, the z-score in [4] is -0.329 (inactive).

As to `CCCC=C(CCC)[C@@H](NC(=O)CCc1ccccc1)c1ccc(C(F)(F)F)cc1`, the composite z-score was determined as 1.08 in [1]; 0.256 in [2]; 0.995 in assay [3]; 0.527 in assay [5]; 1.28 in assay [6]; 0.0694 in [7]. Also, the figures for the composite z-score in assay [8], in [9] and in [10] were 0.574, -0.429 and 0.724, respectively. The z-score in assay [4] is -1.57 (inactive).

`C=C/C=C/[C@@H]1C(=C)CN([C@@H](Cc2ccccc2)C(=O)OC)[C@H]1[C@@H](O)Cc1ccccc1`: the composite z-score was 0.742 in assay [1]; -0.369 in [2]; -0.186 in assay [3]; 0.716 in assay [5]; 0.754 in assay [6]; -0.08 in [7]. Moreover, the composite z-score in [8] was determined as 0.509; in [9] it was 0.473; in assay [10] it was 1.2. For the same compound, the z-score in assay [4] was 0.844 (inactive).

As for `NC(=O)[C@H]1[C@@H]2C(=O)O[C@@H](c3ccccc3)[C@@H](c3ccccc3)N2[C@@H](c2ccc(O)cc2)[C@]12C(=O)Nc1ccccc12`, the composite z-score is 0.845 in [1]; -0.352 in assay [2]; 0.561 in [3]; -1.07 in assay [5]; -1.69 in [6]; -1.15 in assay [7]. Further, the composite z-score in assay [8] was -1.51; in [9], -1.34; in [10], -1.11. Also, in assay [4], the z-score is -0.0764 (inactive).

On to `CO[C@H]1O[C@H](CO)[C@@H](OC(=O)Nc2cccc(F)c2)[C@H](OC(=O)Nc2ccccc2-c2ccccc2)[C@H]1OC(=O)Nc1ccccc1-c1ccccc1`, for which the composite z-score in assay [1] stood at 1.26; in assay [2] it was 0.255; in assay [3], 0.735; in assay [5], 1.46; in assay [6], 1.33; in assay [7] it was 0.321. For the same compound, the figures for the composite z-score in [8], in assay [9] and in [10] were 1.3, 0.585 and 0.664, respectively. In assay [4], the z-score was 4.28 (inactive).

In the case of `CC(C)(C)OC(=O)CC[C@]1(C(=O)N2CCCCC2)COC(c2ccc(OCCCO)cc2)=N1`, the composite z-score is 1.7 in assay [1]; 0.14 in assay [2]; 0.48 in [3]; 1.54 in [5]; 1.29 in assay [6]; 0.101 in [7]. Besides, the composite z-score in assay [8] was 0.324; in [9], -0.421; in assay [10] it was 0.567. In assay [4], the z-score is -0.527 (inactive).

Turning to `C=CCNC(=O)[C@H]1[C@@H]2C(=O)O[C@@H](c3ccccc3)[C@@H](c3ccccc3)N2[C@@H](c2ccc(OCCO)cc2)[C@]12C(=O)N(C(=O)OCCOC)c1ccc(C#Cc3ccc(OC)cc3)cc12`, the composite z-score in [1] is 1.28; in [2], 0.195; in [3], -0.0801; in assay [5] it was 0.866; in [6], 1.28; in [7], 0.639. The composite z-score in [8] was found to be 0.749; in [9] it was 0.189; in assay [10] it was 0.768. Besides, the z-score in [4] was -0.957 (inactive).

Turning to `CCCC=C(CCC)[C@@H](NS(=O)(=O)c1cccc2cccnc12)c1ccc(-c2ccccc2)cc1`, the composite z-score came to 0.757 in assay [1]; 0.939 in [2]; 0.75 in [3]; 1 in [5]; 1.32 in assay [6]; 0.355 in [7]. Further, the composite z-score was 0.909 in assay [8], -0.345 in assay [9] and -0.278 in assay [10]. Further, the z-score in [4] was -0.301 (inactive).

`C[C@]1(C(=O)O)c2ccccc2C(=O)N(Cc2ccc(OC(F)(F)F)cc2)[C@H]1c1ccc(CO)cc1`: the composite z-score is 0.0634 in assay [1]; 0.702 in assay [2]; 1.01 in assay [3]; 0.0104 in assay [5]; -0.502 in assay [6]; -0.409 in assay [7]. The results for the composite z-score in assay [8], in [9] and in [10] were -0.0953, -0.656 and 0.496, respectively. Moreover, the z-score in assay [4] is 0.524 (inactive).

Take `COCCOC(=O)N1C(=O)[C@@]2(c3cc(C#CC4=CCCCC4)ccc31)[C@H](c1ccc(O)cc1)N1[C@H](c3ccccc3)[C@H](c3ccccc3)OC(=O)[C@H]1[C@@H]2C(=O)NC[C@H](O)c1ccccc1`: the composite z-score in [1] was determined as 0.535; in [2], 0.0353; in assay [3], 0.129; in assay [5], 1.12; in [6], 0.348; in assay [7], 0.462. Also, the composite z-score in [8] came out at 1.17; in assay [9] it was 0.557; in assay [10] it was 0.528. Moreover, the z-score in assay [4] is -0.586 (inactive).

On to `CC(C)OC(=O)CC(=O)CC(O)c1ccc([N+](=O)[O-])cc1` (stereo not given), for which the composite z-score was 0.541 in assay [1]; 0.749 in assay [2]; 1.14 in assay [3]; 0.314 in assay [5]; 0.132 in assay [6]; -0.41 in [7]. Further, the composite z-score in assay [8] is 0.198; in assay [9], -0.953; in [10], 0.527. Further, in assay [4], the z-score was 0.162 (inactive).

Consider `CN(C)CCCCCCNC(=O)[C@@H]1C[C@@H]2C(=O)N[C@@H](CCCCN)C(=O)N2[C@@H]1c1ccc(O)cc1`, for which the composite z-score in [1] stood at 2.07; in assay [2], 3; in assay [3], 1.81; in assay [5] it was 1.58; in assay [6] it was 1.46; in assay [7] it was 1.68. Further, the results for the composite z-score in assay [8], in assay [9] and in [10] were 1.64, 2.29 and 1.56, respectively. Moreover, the z-score in assay [4] was -2.28 (inactive).

Consider `COC(=O)[C@@]1(Cc2ccccc2CN=[N+]=[N-])N=C(c2ccc(OCCCO)cc2)O[C@H]1c1ccccc1CN=[N+]=[N-]`, for which the composite z-score in [1] is 1.32; in assay [2] it was -0.0486; in [3], 1.02; in assay [5] it was -0.304; in assay [6] it was -0.568; in [7], -1.48. Also, the results for the composite z-score in assay [8], in assay [9] and in assay [10] were -0.774, -1.02 and -0.0879, respectively. Further, in [4], the z-score is -1.34 (inactive).

For the compound `COc1cc(C(O)C2C=CC3C(=O)N(Cc4ccccc4)C(=O)C3N2n2cnnc2)cc(OC)c1OC` (stereo not given), the composite z-score in assay [1] was 0.146; in assay [2], 0.71; in [3] it was 0.865; in assay [5], 0.571; in assay [6] it was 0.389; in assay [7], 0.489. In addition, the composite z-score in assay [8] amounted to 0.16; in [9] it was 0.134; in assay [10] it was 1.23. Further, the z-score in assay [4] is -0.696 (inactive).
